# Laboratory results: the supplement of paper PMC3545927
# Some of the results follow. The true hit rate is not given.
# Target: furin, P09958
# Assay: furin cleavage Z-score vs untreated control; higher = more cleavage, active = 3.5 or more, inactive = 1 or less, 8 variable residues between constant flanks
# Summary of the method: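 Purified furin digested bead-held 8-mer peptide–cDNA fusions at 1:10 enzyme:substrate in 0.01 ml of 50 mM HEPES pH 7.5 with CaCl2 and NaCl for 7.5, 15 or 30 min. The cleavage Z-score compares sequencing counts of released DNA with furin-free reactions on a log scale, with lowess adjustment and median absolute deviation scaling.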
# Sequence of furin, P09958 (P09958 whole entry): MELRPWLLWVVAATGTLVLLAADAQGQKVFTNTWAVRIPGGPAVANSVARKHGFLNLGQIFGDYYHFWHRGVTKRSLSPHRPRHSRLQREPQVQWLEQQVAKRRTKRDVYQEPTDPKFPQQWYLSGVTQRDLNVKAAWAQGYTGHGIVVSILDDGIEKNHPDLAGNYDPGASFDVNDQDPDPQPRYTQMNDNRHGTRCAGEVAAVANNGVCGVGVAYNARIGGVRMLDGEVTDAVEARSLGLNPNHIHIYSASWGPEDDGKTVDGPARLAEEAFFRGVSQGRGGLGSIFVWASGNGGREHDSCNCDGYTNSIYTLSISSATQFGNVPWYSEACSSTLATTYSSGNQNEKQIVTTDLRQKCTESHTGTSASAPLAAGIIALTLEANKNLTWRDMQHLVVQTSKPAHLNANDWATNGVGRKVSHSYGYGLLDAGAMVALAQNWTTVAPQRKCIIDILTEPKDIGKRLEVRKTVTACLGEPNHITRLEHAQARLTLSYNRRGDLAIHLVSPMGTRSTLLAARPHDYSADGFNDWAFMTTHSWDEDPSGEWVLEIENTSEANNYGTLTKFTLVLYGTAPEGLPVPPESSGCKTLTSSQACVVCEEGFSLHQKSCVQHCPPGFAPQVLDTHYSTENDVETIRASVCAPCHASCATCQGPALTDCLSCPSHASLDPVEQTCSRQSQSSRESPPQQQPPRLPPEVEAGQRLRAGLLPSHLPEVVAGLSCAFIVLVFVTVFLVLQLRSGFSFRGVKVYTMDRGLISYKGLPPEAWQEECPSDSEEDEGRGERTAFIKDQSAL
Sequence,furin cleavage Z-score (7.5 min),furin cleavage Z-score (15 min),furin cleavage Z-score (30 min)
CAVVCCSMSDAGNASASA [HC2091],-0.81 (inactive),0.345 (inactive),-0.759 (inactive)
CALCECYDAGAGNASASA [HC919],-0.871 (inactive),0.625 (inactive),-1.3 (inactive)
CAGHVKNGTMAGNASASA [HC1179],0.572 (inactive),0.821 (inactive),0.846 (inactive)
CARFSKSADEAGNASASA [FS-2927],-0.221 (inactive),-0.408 (inactive),-0.912 (inactive)
CARGARGVRVAGNASASA [FS-2929],-0.658 (inactive),-0.415 (inactive),-0.385 (inactive)
CARIRRDVRVAGNASASA [FS-1899],8.22 (active),10.4 (active),7.12 (active)
CAVALSTTGEAGNASASA [HC843],-1.85 (inactive),-1.96 (inactive),-0.758 (inactive)
CARIKKDKKEAGNASASA [FS-2951],-1.75 (inactive),-0.739 (inactive),-0.88 (inactive)
CARIRRGTDEAGNASASA [FS-1956],12.4 (active),12.2 (active),8.37 (active)
CARIRRDANEAGNASASA [FS-3189],13.3 (active),13.5 (active),9.85 (active)
CAEVPCHRPGAGNASASA [HC2416],-0.244 (inactive),-0.922 (inactive),0.598 (inactive)
CATKVCGAPPAGNASASA [HC441],0.138 (inactive),0.123 (inactive),-0.197 (inactive)
CARPRRGSHPAGNASASA [FS-2359],0.189 (inactive),1.65,2.41
CARPRRRLGPAGNASASA [FS-2503],0.585 (inactive),1.48,1.2
CARPRRFFPGAGNASASA [FS-1964],-0.922 (inactive),-0.718 (inactive),-0.224 (inactive)
CARPRRSAPKAGNASASA [FS-3200],8.12 (active),8.75 (active),6.05 (active)
CARPRRGSLRAGNASASA [FS-2502],-1.01 (inactive),-0.431 (inactive),1.07
CARPRRSAHRAGNASASA [FS-1863],8.93 (active),9.74 (active),8.89 (active)
CARPRRSAGKAGNASASA [FS-2059],6.62 (active),6.92 (active),6.48 (active)
